Many of the other results were omitted from the sample, so hits are more common in it than they were.
ST2 IL33 inh: IL1RL1 inhibition. Q01638. AlphaLISA ST2-Fc/biotin-IL-33 interaction, 1 h. inhibition, % for hits at 17 µM. actives 2.3% (n = 78,000). AID 1259354; in the data active = inhibition above about 30%
Target sequence (Q01638 whole entry, looked up): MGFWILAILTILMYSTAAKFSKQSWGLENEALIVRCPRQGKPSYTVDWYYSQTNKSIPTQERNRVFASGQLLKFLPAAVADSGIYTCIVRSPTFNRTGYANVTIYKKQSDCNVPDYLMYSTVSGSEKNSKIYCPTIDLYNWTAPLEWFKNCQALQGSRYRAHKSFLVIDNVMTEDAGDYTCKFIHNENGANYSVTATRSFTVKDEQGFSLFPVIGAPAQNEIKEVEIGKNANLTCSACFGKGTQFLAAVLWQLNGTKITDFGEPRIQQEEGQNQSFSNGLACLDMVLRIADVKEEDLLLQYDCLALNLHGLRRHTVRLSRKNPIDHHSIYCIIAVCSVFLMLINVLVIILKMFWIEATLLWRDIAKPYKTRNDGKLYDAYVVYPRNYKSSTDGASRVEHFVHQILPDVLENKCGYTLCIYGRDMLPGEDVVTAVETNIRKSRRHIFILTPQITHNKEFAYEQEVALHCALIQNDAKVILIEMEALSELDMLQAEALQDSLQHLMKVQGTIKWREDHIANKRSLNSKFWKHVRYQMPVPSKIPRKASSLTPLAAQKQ
* hit, by the source's call; i = inactive.

SMILES	ST2 IL33 inh
Cc1c(NC(=O)CN2C(=O)c3cccc([N+](=O)[O-])c3C2=O)c(=O)n(-c2ccccc2)n1C	i
CC1(C)C(c2ccccc2)=[N+]([O-])C(c2ccc(F)cc2)N1O (centres undefined)	i
O=C1NN(c2ccc(F)cc2)C(=O)/C1=C\c1cccn1-c1ccc([N+](=O)[O-])cc1	31%*
O=C1N=c2ccc(F)cc2=C1c1sc(Nc2ccc(Br)cc2)nc1O	i
COc1cc(C2C(C(=O)Nc3ccccn3)=C(C)NC3=C2C(=O)CCC3)ccc1O (centres undefined)	i
CC(C)N(C)C1CCN(S(=O)(=O)c2ccc(Cl)cc2)CC1	i
C#CCCC(=O)N(CCC)Cc1cccc(Cl)c1	i
CC1(C)[C@H]2CC=C(CCNC3CCN(c4ccc(C(=O)N5CCOCC5)cc4)CC3)[C@@H]1C2	i
COc1ccc(NCCNc2ccc(OC)cc2)cc1	48%*
CC(=O)Nc1nc(-c2ccc(Cl)cc2)nc2c1c(=O)oc1ccccc12	i
O=C(CN1CCN(Cc2ccc(F)cc2)C1=O)NCc1ccco1	i
Cc1ccc2nc(-c3ccccn3)c(Nc3ccc4c(c3)OCCO4)n2c1	31%*
Cc1ccc(NC(=O)COc2ccc(Cl)cc2)cc1[N+](=O)[O-]	i
O=C1CC2CS(=O)(=O)CC2N1c1cccc(Cl)c1 (centres undefined)	i
CC1C2NC(=O)N(c3cccc(Cl)c3)C1(C)Oc1ccccc12 (centres undefined)	i
CCC(CC)n1ncc(C)c1NC(=O)c1cc(C)nc(C)n1	i
c1ccc(CCn2c3ccccc3c3nnc(SCCN4CCOCC4)nc32)cc1	i
Cc1cccnc1N1CCN(Cc2cn[nH]c2C(=O)O)CC1	i
CN(C)c1nc2c(c(=O)n(C)c(=O)n2C)n1CCSc1nc2ccccc2s1	i
Cc1ccc(NC2(C(=O)NCCc3cc(=O)[nH]cn3)CCCC2)cc1	i
CC12CCC3c4ccc(O)c(Br)c4CCC3C1CCC2O (centres undefined)	i
COCC(=O)N[C@H]1CCN2C(=O)c3cc(-c4cccc(C)c4C)ccc3NC(=O)[C@@H]2C1	i
CC(=O)Nc1ccc(S(=O)(=O)Nc2ccc(C(F)(F)F)cc2[N+](=O)[O-])cc1	i
O=C(NCCC1=CCCN(CCCF)C1)c1c(F)cccc1F	i
O=[N+]([O-])c1cccc(N=Cc2nc(-c3ccccc3)oc2O)c1	i
SMILES	ST2 IL33 inh
CC(C)c1cc(C(=O)NC(C)c2ccccc2-n2cccn2)n(C)n1 (centres undefined)	i
O=C(O)c1cccc(NC(=O)c2cccc(S(=O)(=O)Nc3ccc(Cl)cc3)c2)c1	i
O=C(Nc1nc(-c2ccccn2)cs1)c1ccc(C(=O)c2ccccc2)cc1	i
Clc1ccc(OCCCCN2CCCC2)cc1	i
O=C(Nc1nc2ccc3ccccc3c2s1)c1ccc2c(c1)OCCO2	i
COc1ccc(C(=O)N[C@H]2C[C@@H](c3nc(-c4ccc(OC(F)(F)F)cc4)no3)N(C)C2)cc1	i
CN(C)c1ccc(/C=C2\N=C(c3ccccc3Br)OC2=O)cc1	41%*
Cc1ccc2nc(-c3ccco3)c(Nc3ccccc3)n2c1	i
CC1CCCN(S(=O)(=O)c2ccc(C(=O)Nc3nnc(-c4ccc(F)cc4)o3)cc2)C1 (centres undefined)	i
Cc1ccc(S(=O)(=O)N2CCN(c3nc(C)cc(N4CCCC4)n3)CC2)cc1	i
CC(C)(CC(=O)O)CC(=O)N1Cc2[nH]cnc2C[C@H]1c1nc(-c2ccc3c(c2)OCO3)no1	i
O=C(c1ccc(C(F)(F)F)cc1)N1CCN=C1SCc1ccccc1	i
COc1ccc2oc(=Nc3ccccc3OC)c(C(N)=O)cc2c1	i
Cc1nn(C(=O)c2ccco2)c(C)c1Sc1ccccc1	i
CC(=O)Nc1cccc(OCc2cc(=O)n3cc(Cl)ccc3n2)c1	i
Cc1ccc(-n2cccc2)cc1[N+](=O)[O-]	31%*
COc1ccc(/C=c2\sc3n(c2=O)CN(c2cccc(F)c2)CN=3)cc1	35%*
CC(C)Cc1cc(C(=O)NC(Cn2ccnc2)c2ccccc2)n(C)n1 (centres undefined)	i
O=S(=O)(Nc1ccc(Oc2ccccc2)cc1)c1ccc(Cl)cc1	i
CCCCc1cc(C[C@H]2CNCC[C@H]2CC(=O)N2CCc3cc(OC)c(OC)cc3C2)no1	i
CSC1=N/C(=C\c2ccc(C(=O)O)cc2)C(=O)S1	i
CCOc1ccc(N2C(=O)S/C(=C\c3ccc(C)o3)C2=O)cc1	34%*
COc1ccc(CN2C[C@H](O)C[C@H]2c2nc(-c3ccccc3)no2)cc1	i
Cc1nc2c(c(=O)n1C)CN(C(=O)c1ccccc1C1CCNC1)C2 (centres undefined)	i
O=C1CCCN1c1ccccc1O	i
SMILES	ST2 IL33 inh
O=C(c1cc(COc2ccc3c(c2)OCO3)[nH]n1)N1CCN(CC2CC2)CC1	i
CCOc1ccc(Br)cc1/C=C1\NC(=O)N(Cc2ccc(Cl)cc2)C1=O	i
Cc1ccc(NC(=O)CSC2=NC(=O)CS2)cc1	i
O=C(CSc1ccc2nnc(-c3cccnc3)n2n1)N1CCCC(c2ccccc2)CC1 (centres undefined)	36%*
COc1cc(/C=C2\C(=O)N(c3ccc(Cl)c(C(=O)O)c3)N=C2C)c([N+](=O)[O-])cc1OC	64%*
CCN1C(=O)/C(=C2\SC(N)=NC2=O)c2cc(Br)ccc21	i
Cc1ccc(S(=O)(=O)Cc2noc([C@@H]3C[C@@H](O)CN3Cc3c[nH]c4ccccc34)n2)cc1	i
COc1cccc(NC(=O)CN(c2ccc(Cl)c(Cl)c2)S(C)(=O)=O)c1	96%*
Cc1ccccc1N1C(N)=C(C#N)C(c2ccc(F)cc2)C2=C1CCCC2=O (centres undefined)	i
COc1ccc2c(c1)C(C)(C)C1(C=Cc3cc([N+](=O)[O-])cc(OC)c3O1)N2C (centres undefined)	73%*
CCOc1ccc(NC(=O)c2ccccc2Cl)cc1	i
COc1cc(CCCO)cc(-c2cc(CCCO)cc(OC)c2O)c1O	i
CC1CN(C)C(C)c2c1oc1ccc([N+](=O)[O-])cc21 (centres undefined)	43%*
CCc1c(C)nc2ncnn2c1Sc1ccccc1NC(=O)Nc1ccc(C)c(F)c1	i
O=c1c(Cl)c(O)cnn1Cc1ccccc1	i
O=C(NCc1ccc2c(c1)OCO2)c1ccc2c(c1)ncn2C1CCCC1	i
CCOC(=O)C1(C/C=C/c2ccccc2)CCCN(C(=O)Cn2cnnn2)C1 (centres undefined)	i
O=C1C(N2CCOCC2)=CC(=NS(=O)(=O)c2ccc(Cl)cc2)c2ccccc21	71%*
Cc1ccc(/C=C2/Sc3ccccc3N(CC(=O)NCc3ccccn3)C2=O)cc1	32%*
Cc1ccc(NC(=O)CSc2nc(C(F)(F)F)cc(=O)[nH]2)cc1C	i
O=C1NC(=O)c2c(NC(=O)c3c(F)cccc3F)cccc21	i
CN1C[C@@H](NC(=O)c2ccc(F)cc2)C[C@H]1c1nc(-c2ccccc2)no1	i
c1ccc2c(c1)COC(CN1CCN(CC3OCc4ccccc4CO3)CC1)OC2	i
CCc1ccccc1NC(=O)CSc1nc2ccccc2c(=O)n1CCc1ccccc1	i
CCc1noc(CN(CC)C(=O)CN2CCOc3ccccc3C2)n1	i
SMILES	ST2 IL33 inh
N#Cc1nc(COc2ccc(Br)cc2)oc1NCCN1CCOCC1	i
C=CCc1c(C)nc2nc(SCC(=O)Nc3ccc(CC)cc3)nn2c1C	i
CC(C)OCCCNC(=O)CN1C(=O)/C(=C\c2ccc(C(F)(F)F)cc2)Sc2ccccc21	i
Cc1ccc(S(=O)(=O)N2CCN(c3nc(-c4ccc(C)o4)cs3)CC2)cc1	37%*
COc1ccc(-n2ccnc2CN2CCCC(N(C)CCc3ccccc3)C2)cc1 (centres undefined)	i
O=C(Nc1ccc(I)cc1)C1CCN(C(=O)c2ccc(F)cc2)CC1	i
O=[N+]([O-])c1cc(C=Nc2cccc(I)n2)ccc1Br	i
COc1ccc(C(=O)Nc2cccc(Cl)c2Cl)cc1OC	i
COc1cc(C2C(C(=O)Nc3cccc(C)n3)=C(C)NC3=C2C(=O)CCC3)cc(OC)c1OC (centres undefined)	i
c1ccc2[nH]c(CCSc3nc4ccccc4[nH]3)nc2c1	i
